Assay results reported in the supplement of paper PMC6555819.

How the values were obtained:
Assay in all cases: PBM binding z-score (relative to random genomic background probes); higher = stronger binding; sequences stand for … in GC…GCGATTGACAGCGTAGAATGAAGG
[1] = system: FXR:RXRa (NR concentration 270 nM, RXRa partner concentration 90 nM)
Outline: (§1)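 For binding z-scores, the reference was random background probes on custom Agilent 4×180K protein-binding microarrays. These arrays were incubated 1 h with ligand-free nuclear receptor dimers in PBS pH 7.4, 2% milk, 0.02% Triton X-100, 1 mM DTT, 0.2 mg/mL BSA and 0.4 mg/ml salmon testes DNA. Fluorescence was scanned after antibody detection of each partner (one per run) and regression-normalized.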

[2] = system: LXRa:RXRa (NR concentration 270 nM, RXRa partner concentration 90 nM)
Outline: as §1

[3] = system: LXRa homodimer (NR concentration 270 nM)
Outline: as §1

[4] = system: LXRb:RXRa (NR concentration 270 nM, RXRa partner concentration 90 nM)
Outline: as §1

[5] = system: LXRb homodimer (NR concentration 270 nM)
Outline: as §1

[6] = system: PPARa:RXRa (NR concentration 270 nM, RXRa partner concentration 90 nM)
Outline: as §1

[7] = system: PPARg:RXRa (NR concentration 180 nM, RXRa partner concentration 90 nM)
Outline: as §1

[8] = system: PPARg:RXRa 270nM:90nM, anti-RXR (NR concentration 270 nM, RXRa partner concentration 90 nM)
Outline: as §1

[9] = system: PPARg:RXRa 30nM:10nM, anti-RXR (NR concentration 30 nM, RXRa partner concentration 10 nM)
Outline: as §1

[10] = system: PPARg:RXRa 90nM:30nM, anti-RXR (NR concentration 90 nM, RXRa partner concentration 30 nM)
Outline: as §1

Sequence	PBM binding z-score [1]	PBM binding z-score [2]	PBM binding z-score [3]	PBM binding z-score [4]	PBM binding z-score [5]	PBM binding z-score [6]	PBM binding z-score [7]	PBM binding z-score [8]	PBM binding z-score [9]	PBM binding z-score [10]
GCTAGTTGGTCAGTAAAAGGTAACACACCGGTCG	0.0852	0.248	0.0445	0.107	-0.224	0.694	0.783	0.945	0.0648	0.29
CCGACTGGGGCAAAGGTTACCAGACTCAGTACGA	1.56	1.7	-0.36	1.99	-1.21	5.91	10.5	8.66	8.75	9.25
AGAACGAGGGCAGTGAGTTGATAGCACGGGTGGC	-0.476	-0.6	-0.882	-0.705	-0.698	0.144	0.647	-0.0577	-0.624	-0.408
ATCTCTAGGTAACAAGTTCAGAGAAAGAGAGGAC	0.853	0.957	0.71	0.814	0.838	1.67	1.71	2.04	0.949	1.76
CCTAGTTGGTCAAGGTCACTCACGCTATAGGTAC	3.8	3.42	1.94	3.17	0.615	3.67	2.44	3.08	0.743	2.05
ACCATTAGTTGACTTAGGGCAACCGATACGACGC	0.502	0.629	0.679	0.464	0.693	0.273	1.06	0.133	0.182	0.582
ATACCAAGGTGATCGTAAGGTCGTTGATACTAAC	2.06	1.46	0.729	1.42	-0.157	1.71	0.613	0.737	0.111	0.398
TCTAGTTGGTCAAAGGTCACACAGTCGAAATGCG	6.26	5.83	4	5.36	1.46	6.64	11.6	9.15	10	11.1
CAAACTAGGTCACGAAAGCTCAAAGTCGAATGAC	4.45	3.66	0.551	2.56	0.287	5.46	9.27	7.24	5.74	7.12
TCGAGTAGGTTACCAATGGGGCATTAAGCTTTCT	-0.382	1.24	-0.459	0.663	-1.11	0.96	0.247	1.17	1.39	1.18
GCGCGGAGGACAAGGTCAGAGCTTTGTCCGTAGA	1.64	1.37	-0.378	1.01	-1.25	2.27	0.135	1.16	-0.943	0.36
GCGACTGCGGCAAAGCAGGTTACCATAAGGTTGG	-0.436	-0.494	-0.713	-0.429	-1.51	0.0395	0.3	-0.534	-0.785	-0.92
